Source: the supplement of paper PMC7411054

Key:
Settings in all cases: treatment time: 24 h
HepG2-GM130-SQSTM1 [1] = test: lowest phenotypically active concentration; higher = less potent
How it was run: (§1)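 Two criteria together defined phenotypic activity: deviation and reproducibility. Deviation meant ≥3 of 4 wells beyond the 95th percentile of Euclidean distances in solvent control wells, and reproducibility meant a median replicate Pearson correlation above the 95th percentile of non-replicates. Wells had been treated for 24 h at 0.3, 1, 3 or 9 µM in fifteen gene-edited A549, HepG2 and WPMY1 reporter lines before live imaging.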

WPMY1-GM130-SQSTM1 [2] = test: as above
How it was run: as §1

A549-ACTB-RAB5A = test: phenotypically active (imaging signature differs from DMSO and reproducible) at any of 0.3-9 uM (binary (1 = active, 0 = inactive)); higher = active
How it was run: as §1

A549-CANX-COX4 = test: as above
How it was run: as §1

A549-GM130-SQSTM1 = test: as above
How it was run: as §1

A549-TP53BP1-CLTA = test: as above
How it was run: as §1

A549-TUBA1B-RELA = test: as above
How it was run: as §1

HepG2-ACTB-RAB5A = test: as above
How it was run: as §1

HepG2-CANX-COX4 = test: as above
How it was run: as §1

HepG2-GM130-SQSTM1 [3] = test: as above
How it was run: as §1

HepG2-TP53BP1-CLTA = test: as above
How it was run: as §1

HepG2-TUBA1B-RELA = test: as above
How it was run: as §1

WPMY1-ACTB-RAB5A = test: as above
How it was run: as §1

WPMY1-CANX-COX4 = test: as above
How it was run: as §1

WPMY1-GM130-SQSTM1 [4] = test: as above
How it was run: as §1

WPMY1-TP53BP1-CLTA = test: as above
How it was run: as §1

WPMY1-TUBA1B-RELA [5] = test: as above
How it was run: as §1

WPMY1-TUBA1B-RELA [6] = test: lowest phenotypically active concentration; higher = less potent
How it was run: as §1

Compound | lowest phenotypically active concentration (HepG2-GM130-SQSTM1 [1]) | lowest phenotypically active concentration (WPMY1-GM130-SQSTM1 [2]) | phenotypically active (A549-ACTB-RAB5A) | phenotypically active (A549-CANX-COX4) | phenotypically active (A549-GM130-SQSTM1) | phenotypically active (A549-TP53BP1-CLTA) | phenotypically active (A549-TUBA1B-RELA) | phenotypically active (HepG2-ACTB-RAB5A) | phenotypically active (HepG2-CANX-COX4) | phenotypically active (HepG2-GM130-SQSTM1 [3]) | phenotypically active (HepG2-TP53BP1-CLTA) | phenotypically active (HepG2-TUBA1B-RELA) | phenotypically active (WPMY1-ACTB-RAB5A) | phenotypically active (WPMY1-CANX-COX4) | phenotypically active (WPMY1-GM130-SQSTM1 [4]) | phenotypically active (WPMY1-TP53BP1-CLTA) | phenotypically active (WPMY1-TUBA1B-RELA [5]) | lowest phenotypically active concentration (WPMY1-TUBA1B-RELA [6])
CC1(C)CC(=O)c2c(S(C)(=O)=O)sc(Cl)c2C1 | 1 µM | 3 µM | 0 (inactive) | 0 (inactive) | 0 (inactive) | 0 (inactive) | 0 (inactive) | 0 (inactive) | 0 (inactive) | 1 (active) | 0 (inactive) | 0 (inactive) | 0 (inactive) | 0 (inactive) | 1 (active) | 0 (inactive) | 0 (inactive) | –
O=c1cc(-c2ccc(O)cc2)oc2cc(O)cc(O)c12 [Apigenin] | 9 µM | 9 µM | 0 (inactive) | 0 (inactive) | 0 (inactive) | 0 (inactive) | 0 (inactive) | 0 (inactive) | 0 (inactive) | 1 (active) | 1 (active) | 1 (active) | 0 (inactive) | 0 (inactive) | 1 (active) | 1 (active) | 1 (active) | 9 µM
CNCC(O)c1ccc(OC(=O)C(C)(C)C)c(OC(=O)C(C)(C)C)c1 (configuration not stated) [dipivefrine] | – | 9 µM | 0 (inactive) | 0 (inactive) | 0 (inactive) | 0 (inactive) | 0 (inactive) | 0 (inactive) | 0 (inactive) | 0 (inactive) | 0 (inactive) | 0 (inactive) | 0 (inactive) | 0 (inactive) | 1 (active) | 0 (inactive) | 0 (inactive) | –
NC(=O)c1ccc(I)c([N+](=O)[O-])c1 | 9 µM | – | 0 (inactive) | 0 (inactive) | 0 (inactive) | 0 (inactive) | 0 (inactive) | 0 (inactive) | 0 (inactive) | 1 (active) | 0 (inactive) | 0 (inactive) | 0 (inactive) | 0 (inactive) | 0 (inactive) | 0 (inactive) | 0 (inactive) | –
c1ccc(-c2cnn3cc(-c4ccc(OCCN5CCOCC5)cc4)cnc23)cc1 | – | – | 0 (inactive) | 0 (inactive) | 0 (inactive) | 0 (inactive) | 0 (inactive) | 0 (inactive) | 0 (inactive) | 0 (inactive) | 0 (inactive) | 1 (active) | 0 (inactive) | 0 (inactive) | 0 (inactive) | 0 (inactive) | 0 (inactive) | –
CN/C(=C/[N+](=O)[O-])NCCSCc1csc(CN(C)C)n1 [nizatidine] | – | – | 0 (inactive) | 0 (inactive) | 0 (inactive) | 0 (inactive) | 0 (inactive) | 0 (inactive) | 0 (inactive) | 0 (inactive) | 1 (active) | 0 (inactive) | 0 (inactive) | 0 (inactive) | 0 (inactive) | 0 (inactive) | 0 (inactive) | –
